Drawing on PubChem BioAssay, this text covers inhibition for five molecules.

For orientation: inhibition means the share of the control response that was lost under treatment.

Calls of active or inactive are those of the source. How the calls were made is not given here.

In the assay the target is Pantothenate synthetase (Mycobacterium tuberculosis (strain ATCC 25618 / H37Rv)) (UniProt P9WIL5). As to the kind of experiment: Recombinant Mtb pantothenate synthetase (PanC) inhibitors, coupled enzyme, confirmatory (AID 375).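 Further: 0% = full reaction with vehicle and 100% = no enzyme background.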 The following applies: coupled enzyme assay; at 10 µM, stronger effect = higher value.
Pantothenate synthetase (Mycobacterium tuberculosis (strain ATCC 25618 / H37Rv)), sequence (P9WIL5 whole entry, looked up): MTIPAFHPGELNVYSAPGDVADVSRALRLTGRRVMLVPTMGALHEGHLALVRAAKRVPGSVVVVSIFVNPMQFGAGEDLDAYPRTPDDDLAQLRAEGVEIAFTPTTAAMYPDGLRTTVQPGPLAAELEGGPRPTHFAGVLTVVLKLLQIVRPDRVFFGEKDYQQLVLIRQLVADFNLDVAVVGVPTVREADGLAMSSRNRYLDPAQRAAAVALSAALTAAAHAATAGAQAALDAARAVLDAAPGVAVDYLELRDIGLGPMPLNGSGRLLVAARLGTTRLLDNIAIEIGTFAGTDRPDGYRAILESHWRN
As for `Cc1onc(-c2c(F)cccc2Cl)c1C(=O)Nc1nc2c(s1)CCCC2`, the inhibition is 0% (inactive).

Consider `CC1(C)Cc2c(sc3c2C2=NCCN2C=N3)CO1`, for which the inhibition was 0% (inactive). The result for `CCCCCCCCNC(C)C(O)c1ccc(SC(C)C)cc1` (stereo not given) reads 0% (inactive).

For `CC[N+](C)(C)c1cccc(O)c1`, the inhibition was 0% (inactive). The result for `COc1cccc(C(=O)OCn2nnc3ccccc3c2=O)c1OC` reads 0% (inactive).
